Counter-ions that a name gives are not always drawn. ± gives the uncertainty stated by the source.
system: THP-1; test: CD86 surface expression induction over DMSO control (% over DMSO); higher = stronger dendritic cell activation; conditions: exposure time: 24 h
Procedure: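 hCLAT-like CD54 and CD86 surface expression on THP1 cells after 24 h exposure at a single concentration (highest non-cytotoxic concentration, or 100-200 µM if not cytotoxic). Flow cytometry (iQue) was run on 5,000 live cells.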

Structure (SMILES) | CD86 surface expression induction
CN(C)c1ccc(N)cc1 [N,N-Dimethyl-p-phenylenediamine] (100 µM) | 44.5 ± 46
COP(=S)(OC)Oc1ccc(SC)c(C)c1 [Fenthion] (100 µM) | -4.96 ± 3.4
CC(C)CC(C)Nc1ccc(Nc2ccccc2)cc1 (stereo not given) [N-(1,3-Dimethylbutyl)-N'-phenyl-p-phenylenediamine] (10 µM) | 59.8 ± 11
CCOC(=O)NC(=S)Nc1ccccc1NC(=S)NC(=O)OCC [Thiophanate] (100 µM) | 10.2 ± 18
CCC(C)(c1ccc(O)cc1)c1ccc(O)cc1 [Bisphenol B] (200 µM) | 4.76 ± 3
[CH3][Hg][Cl] [Methyl mercuric (II) chloride] (10 µM) | 86 ± 7.1
Nc1ccc2ccccc2c1 [2-Naphthylamine] (100 µM) | 68.7 ± 65
CCOCN(C(=O)CCl)c1c(C)cccc1CC [Acetochlor] (10 µM) | 90 ± 25
O=[N+]([O-])c1cc(C(F)(F)F)c(Cl)c([N+](=O)[O-])c1Cl [2,4-Dichloro-1,3-dinitro-5-(trifluoromethyl)benzene] (10 µM) | 34.2 ± 15
C=CC(=O)OCC(COC(=O)C=C)(COC(=O)C=C)COC(=O)C=C [Pentaerythritol tetraacrylate] (10 µM) | 8.9 ± 7.2
N#CCC#N [Propanedinitrile] (199 µM) | -2.3 ± 0.49
O=C(N/N=C/c1ccc([N+](=O)[O-])o1)c1cc([N+](=O)[O-])cc([N+](=O)[O-])c1O [Nifursol] (200 µM) | 8.52 ± 13
CCS(=O)(=O)CCSP(=O)(OC)OC [Demeton-S-methylsulphon] (10 µM) | -12.6 ± 14
O=C(CCl)c1ccccc1 [2-Chloroacetophenone] (100 µM) | 8.54 ± 19
O=C(O)c1ccc(=O)[nH]c1 [6-Hydroxynicotinic acid] (100 µM) | -4.7 ± 6.2
O=C1C(Cl)=C(Cl)C(=O)C(Cl)=C1Cl [Chloranil] (100 µM) | 16.6 ± 9.4
CCCOC/C(=N\c1ccc(Cl)cc1C(F)(F)F)n1ccnc1 [Triflumizole] (10 µM) | -11.1 ± 7.1
Cc1cc(C2CC2)nc(Nc2ccccc2)n1 [Cyprodinil] (200 µM) | 44.9 ± 64
ClC1=C(Cl)C(Cl)(Cl)C(Cl)=C1Cl [Hexachlorocyclopentadiene] (200 µM) | 99.2 ± 97
CCC(C)(CC)c1cc(NC(=O)c2c(OC)cccc2OC)on1 [Isoxaben] (200 µM) | 0.63 ± 1.4

Structure (SMILES) | CD86 surface expression induction
CN(C)S(=O)(=O)N(SC(F)(Cl)Cl)c1ccccc1 [Dichlofluanid] (10 µM) | 88.09 ± 0.57
CN(C)c1ccc(N(C)C)cc1 [*N,N,N',N'-Tetramethyl-p-phenylenediamine] (200 µM) | 52.4 ± 59
[OH-].c1cc[c]([Sn+]([c]2ccccc2)[c]2ccccc2)cc1 [Triphenyltin hydroxide] (10 µM) | 77.3 ± 9.9
c1cc(OCC2CO2)cc(OCC2CO2)c1 (stereo not given) [Diglycidyl resorcinol ether (DGRE)] (10 µM) | -10.6 ± 5
CCC(C)(NC(=O)c1cc(Cl)c(C)c(Cl)c1)C(=O)CCl (stereo not given) [Zoxamide] (10 µM) | -5.9 ± 2.3
O=[N+]([O-])c1ccc(Oc2ccc(C(F)(F)F)cc2[N+](=O)[O-])cc1 [Fluorodifen] (10 µM) | -11.9 ± 9.2
Fc1ccc(Oc2ccnc3cc(Cl)cc(Cl)c23)cc1 [Quinoxyfen] (200 µM) | 2.53 ± 5
CC(COc1ccc(Oc2ccccc2)cc1)Oc1ccccn1 (stereo not given) [Pyriproxyfen] (200 µM) | -0.44 ± 4.1
C=C1C[C@@H]2[C@H](CC[C@]3(C)C(=O)CC[C@@H]23)[C@@]2(C)C=CC(=O)C=C12 [Exemestane] (100 µM) | 12.3 ± 25
COc1ccccc1N [2-Methoxyaniline hydrochloride] (100 µM) | -19.9 ± 30
Nc1cc(Cl)ccc1O [2-Amino-4-chlorophenol] (200 µM) | 41.9 ± 31
CCOC(=O)CC(SP(=S)(OC)OC)C(=O)OCC (stereo not given) [Malathion] (100 µM) | -0.63 ± 4.7
c1ccc(-c2cccc(-c3ccccc3)c2)cc1 [1,1':3',1''-Terphenyl] (200 µM) | 17.1 ± 26
CC(C)Nc1ccc(Nc2ccccc2)cc1 [N-Isopropyl-N'-phenyl-p-phenylenediamine] (10 µM) | 91.4 ± 6.8
OC[P+](CO)(CO)CO [Tetrakis(hydroxymethyl)phosphonium SO4] (100 µM) | 6.79 ± 11
[Cl][Cd][Cl] [Cadmium II chloride] (200 µM) | 51.1 ± 5.8
CC(C)=CC1C(C(=O)OCc2coc(Cc3ccccc3)c2)C1(C)C (stereo not given) [Resmethrin] (200 µM) | 16.4 ± 4.8
CC(C)(C)C(=O)CCl [1-Chloro-3,3-dimethyl-butan-2-one] (200 µM) | -2.11 ± 2.4
Nc1ccc(Cl)cc1Cl [2,4-Dichloroaniline] (200 µM) | -3.25 ± 7.7
Cl/C=C\C[N+]12CN3CN(CN(C3)C1)C2 [Chloroallyl methenamine chloride] (10 µM) | -4.14 ± 1.1
